Among the data in PubChem BioAssay are composite z-score and z-score values, retold here.

Assay [1] has as its system Plasmodium falciparum Sir2 (PF13_0152, Sir2A). Put plainly: Plasmodium falciparum Sir2A binding compounds – biochemical, small-molecule microarray, 635 nm fluorescence, primary screen (AID 1098).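 Further: score merges spot fluorescence intensity with its signal-to-noise ratio.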 Conditions: fluorescence 635 nm, higher = more signal.
Assay [2] in a line: probe aDKK1 binding to arrayed compounds – biochemical, biotinylated probe, 635/667 nm fluorescence, primary screen (AID 1099).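 Further: score merges 667nm spot fluorescence with signal to noise across triplicate slides.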 Conditions: small-molecule microarray, higher = more signal.
Assay [3] is described as follows: probe aCHRDL2 binding to arrayed compounds – biochemical, biotinylated probe, 635/667 nm fluorescence, primary screen (AID 1100). Particulars: small-molecule microarray, higher = more signal.
The nature of assay [4]: change in splice reporter luminescence, either direction, cell-based, HEK293, spliceosome inhibition project, primary screen (AID 1101).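 Further: HEK293 cells carrying a splicing-competent luciferase reporter gene; test concentration not given here.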 Particulars: HEK293 splicing luciferase reporter, 24 h, higher = more signal, called active from +8 up or from −8 down. In general terms: In a reporter assay the amount or activity of a reporter protein is the signal.
Assay [5] concerns the target Fibroblast growth factor 10 (Homo sapiens) (UniProt O15520). Put plainly: compounds binding fibroblast growth factor 10 – biochemical, small-molecule microarray, 635 nm fluorescence, primary screen (AID 1102). Particulars: FGF10 binding, fluorescence 635 nm, higher = more signal.
For assay [6], the system named is glycogen synthase kinase-3 (GSK3A per assay name; protocol says GSK3B). Nature of the assay: compounds binding glycogen synthase kinase-3 – biochemical, small-molecule microarray, 635 nm fluorescence, GSK3A, primary screen (AID 1103). Further: the record names both GSK3A and GSK3B. Particulars: fluorescence 635 nm, higher = more signal.
For assay [7], the target named is Epidermal growth factor receptor (Homo sapiens) (UniProt P00533). Put plainly: compounds binding epidermal growth factor receptor – biochemical, small-molecule microarray, 635 nm fluorescence, primary screen (AID 1104).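 Further: score merges 667 nm emission intensity with spot signal to noise over triplicate slides.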 Particulars: EGFR binding, higher = more signal.
Epidermal growth factor receptor (Homo sapiens), sequence (P00533 whole entry, looked up): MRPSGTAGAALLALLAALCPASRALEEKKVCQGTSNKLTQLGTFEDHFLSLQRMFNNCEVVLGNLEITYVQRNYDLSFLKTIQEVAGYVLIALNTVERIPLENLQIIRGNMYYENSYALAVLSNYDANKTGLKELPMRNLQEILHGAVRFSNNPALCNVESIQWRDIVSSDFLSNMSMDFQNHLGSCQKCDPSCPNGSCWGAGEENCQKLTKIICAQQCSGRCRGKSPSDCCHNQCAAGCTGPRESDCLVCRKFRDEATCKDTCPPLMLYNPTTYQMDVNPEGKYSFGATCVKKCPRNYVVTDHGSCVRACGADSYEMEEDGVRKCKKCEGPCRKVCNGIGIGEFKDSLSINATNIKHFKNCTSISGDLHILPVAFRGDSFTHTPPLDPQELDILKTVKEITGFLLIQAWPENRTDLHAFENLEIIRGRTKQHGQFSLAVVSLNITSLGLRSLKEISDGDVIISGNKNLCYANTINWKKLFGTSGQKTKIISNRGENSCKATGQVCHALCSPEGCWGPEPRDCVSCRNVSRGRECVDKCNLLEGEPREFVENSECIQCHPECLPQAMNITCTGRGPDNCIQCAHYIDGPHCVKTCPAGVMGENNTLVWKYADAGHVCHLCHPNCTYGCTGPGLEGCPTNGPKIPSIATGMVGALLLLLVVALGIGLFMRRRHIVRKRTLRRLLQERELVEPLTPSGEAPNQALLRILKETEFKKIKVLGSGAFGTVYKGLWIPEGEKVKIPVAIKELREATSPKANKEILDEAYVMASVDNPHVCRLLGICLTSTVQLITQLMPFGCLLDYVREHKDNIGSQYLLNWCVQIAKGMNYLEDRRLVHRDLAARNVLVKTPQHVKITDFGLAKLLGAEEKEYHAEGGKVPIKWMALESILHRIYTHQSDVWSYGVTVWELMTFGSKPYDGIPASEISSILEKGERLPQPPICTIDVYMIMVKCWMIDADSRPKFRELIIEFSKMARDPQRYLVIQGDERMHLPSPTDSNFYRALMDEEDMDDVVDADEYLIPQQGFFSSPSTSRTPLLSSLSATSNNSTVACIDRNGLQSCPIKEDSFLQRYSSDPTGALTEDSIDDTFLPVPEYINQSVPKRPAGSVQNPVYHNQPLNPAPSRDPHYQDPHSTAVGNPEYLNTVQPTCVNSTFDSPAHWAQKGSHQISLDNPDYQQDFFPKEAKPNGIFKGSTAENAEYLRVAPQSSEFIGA
In assay [8] the target is Follistatin-related protein 3 (Homo sapiens) (UniProt O95633). Put plainly: compounds binding follistatin-related protein 3 – biochemical, small-molecule microarray, 635 nm fluorescence, primary screen (AID 1105).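 Further: score merges emission near 667 nm and signal to noise per printed spot across three slides.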 Conditions: FSTL3 binding, higher = more signal.
Follistatin-related protein 3 (Homo sapiens), sequence (O95633 whole entry, looked up): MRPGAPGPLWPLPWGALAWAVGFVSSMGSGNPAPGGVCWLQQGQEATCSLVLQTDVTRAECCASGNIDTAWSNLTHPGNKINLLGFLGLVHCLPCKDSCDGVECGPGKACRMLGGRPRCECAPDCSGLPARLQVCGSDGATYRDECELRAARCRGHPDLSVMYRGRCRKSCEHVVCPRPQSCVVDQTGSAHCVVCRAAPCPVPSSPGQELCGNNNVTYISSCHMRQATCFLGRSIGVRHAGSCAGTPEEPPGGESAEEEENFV
Assay [9] has as its target Dickkopf-related protein 1 (Homo sapiens) (UniProt O94907). Nature of the assay: small molecules binding DKK1 protein – biochemical, small-molecule microarray, 635 nm fluorescence scan, primary screen (AID 1106).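 Further: score merges emission near 667 nm with signal to noise over three replicate slides.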 Particulars: higher = more signal.
In assay [10] the test system is Inhibin beta A chain (activin A). Put plainly: small molecules binding activin A – biochemical, small-molecule microarray, 635 nm fluorescence scan, primary screen (AID 1107).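 Further: mouse activin A protein probed at 4.33 µg/mL on printed slides; score merges bound-protein fluorescence near 667 nm with spot signal-to-noise.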 Conditions: INHBA, higher = more signal.
In assay [11] the test system is Human papillomavirus type 1a protein E7 (residues 44-93). Nature of the assay: small molecules binding HPV E7 44-93 – biochemical, small-molecule microarray, residues 44-93, 635 nm fluorescence, primary screen (AID 1108).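 Further: E7 fragment applied at 1 µg/mL in TBST for 1 h at 4 C; score combines spot fluorescence with its signal to noise ratio.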 Conditions: fluorescence 635 nm, higher = more signal.
Assay [12] in a line: hepatitis C replication reporter changes, two-sided – Huh7 cells, luciferase reporter, HCV replication inhibitor project, primary screen (AID 1109).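 Further: huh7 hepatoma cells harbouring a luciferase neomycin HCV replicon reporter; luciferase luminescence as measure of HCV replicon replication; test concentration not given here.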 Particulars: Huh7 HCV replicon luciferase reporter, 48 h; higher = more signal.
In assay [13] the target is Left-right determination factor 2 (Homo sapiens) (UniProt O00292). Nature of the assay: small molecules binding LEFTY2 protein – biochemical, small-molecule microarray, 635 nm fluorescence scan, primary screen (AID 1110). Conditions: higher = more signal.
Left-right determination factor 2 (Homo sapiens), sequence (O00292 whole entry, looked up): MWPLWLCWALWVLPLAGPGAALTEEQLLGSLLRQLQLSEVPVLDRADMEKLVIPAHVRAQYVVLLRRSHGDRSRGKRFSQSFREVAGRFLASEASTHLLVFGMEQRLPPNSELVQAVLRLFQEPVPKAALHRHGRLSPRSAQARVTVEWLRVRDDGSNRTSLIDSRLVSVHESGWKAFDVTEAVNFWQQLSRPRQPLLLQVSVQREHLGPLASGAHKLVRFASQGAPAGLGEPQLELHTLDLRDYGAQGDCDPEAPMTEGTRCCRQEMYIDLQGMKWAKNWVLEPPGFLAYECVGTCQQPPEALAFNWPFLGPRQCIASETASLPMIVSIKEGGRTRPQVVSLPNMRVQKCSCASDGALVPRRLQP
In assay [14] the target is Calmodulin-1 (Homo sapiens) (UniProt P0DP23). Put plainly: small molecules binding calmodulin-1 with EGTA – biochemical, small-molecule microarray, Cy5-labelled CALM1, profiling panel (AID 1111).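 Further: labelled calmodulin applied in Tris saline Tween buffer holding calcium plus EGTA and DTT.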 Conditions: Cy5-CALM1 binding fluorescence, higher = more signal.
The target is the same in assay [15]. Nature of the assay: small molecules binding Ca-loaded calmodulin-1 – biochemical, small-molecule microarray, Cy5-labelled CALM1, plus calcium, artefact control for SMM control-protein annotation, profiling panel (AID 1112).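 Further: score merges spot fluorescence with signal to noise from triplicate slides.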 Particulars: Cy5-CALM1 binding fluorescence, higher = more signal.
A short description of assay [16]: probe aWnt5a binding to arrayed compounds – biochemical, biotinylated probe, 635/667 nm fluorescence, primary screen (AID 1113).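 Further: score merges 667 nm fluorescence intensity with signal-to-noise per printed feature.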 Conditions: small-molecule microarray, higher = more signal.
Assay [17] is described as follows: probe aShh binding to arrayed compounds – biochemical, biotinylated probe, 635/667 nm fluorescence, primary screen (AID 1114).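 Further: probe is biotin-labelled aShh protein from a stem cell growth factor screen; measures binding of labelled protein to compounds printed on the slide; score merges feature fluorescence at 667 nm with signal-to-noise.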 Conditions: small-molecule microarray, higher = more signal.
Assay [18] is described as follows: probe aNog binding to arrayed compounds – biochemical, biotinylated probe, 635/667 nm fluorescence, primary screen (AID 1115).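 Further: probe is biotinylated aNog protein used at 0.15 µg/mL for 1 h at 4 C; z-score combines 667 nm fluorescence of each spot with its signal to noise.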 Particulars: small-molecule microarray, higher = more signal.
The target in assay [19] is Torsin-1A-interacting protein 1 (Homo sapiens) (UniProt Q5JTV8). Nature of the assay: compound microarray binding of lysate hLAP1 – cell lysate, small-molecule microarray, COS7 lysate, 635/667 nm fluorescence, primary screen (AID 1116). Conditions: 635 nm fluorescence, higher = more signal.
Torsin-1A-interacting protein 1 (Homo sapiens), sequence (Q5JTV8 whole entry, looked up): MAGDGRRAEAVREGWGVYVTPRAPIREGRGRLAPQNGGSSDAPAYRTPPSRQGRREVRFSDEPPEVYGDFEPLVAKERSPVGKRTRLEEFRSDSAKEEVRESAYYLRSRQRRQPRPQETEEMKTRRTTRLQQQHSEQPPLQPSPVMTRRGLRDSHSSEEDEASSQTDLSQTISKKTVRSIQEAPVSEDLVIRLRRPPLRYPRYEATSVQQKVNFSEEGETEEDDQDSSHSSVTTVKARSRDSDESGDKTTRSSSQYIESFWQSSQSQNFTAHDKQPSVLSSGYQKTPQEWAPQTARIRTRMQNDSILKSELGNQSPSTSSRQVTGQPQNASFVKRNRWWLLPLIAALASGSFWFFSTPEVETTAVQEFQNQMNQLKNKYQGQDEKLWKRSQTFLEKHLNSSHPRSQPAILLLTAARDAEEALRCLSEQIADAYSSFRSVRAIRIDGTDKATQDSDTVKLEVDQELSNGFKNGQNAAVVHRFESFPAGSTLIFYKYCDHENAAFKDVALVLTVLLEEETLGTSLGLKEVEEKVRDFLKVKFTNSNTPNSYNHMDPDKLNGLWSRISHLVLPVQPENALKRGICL
Assay [20] addresses Alpha-bungarotoxin (Bungarus multicinctus) (UniProt P60615). Nature of the assay: compounds binding labelled alpha-BTX control protein – biochemical, small-molecule microarray, Alexa647 label, 635/667 nm fluorescence, artefact control for SMM control protein annotation, profiling panel (AID 1117). Particulars: alpha-BTX-A647 binding fluorescence, higher = more signal.

Molecules are shown by their SMILES. Activity calls are given as the source filed them.

Fibroblast growth factor 10 (Homo sapiens), sequence (O15520 whole entry, looked up): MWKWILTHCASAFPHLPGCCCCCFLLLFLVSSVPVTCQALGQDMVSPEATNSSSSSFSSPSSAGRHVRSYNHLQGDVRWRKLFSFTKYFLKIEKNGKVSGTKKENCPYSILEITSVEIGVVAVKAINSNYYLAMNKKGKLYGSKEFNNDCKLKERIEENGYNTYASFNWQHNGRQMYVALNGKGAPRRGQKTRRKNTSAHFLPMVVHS
Alpha-bungarotoxin (Bungarus multicinctus), sequence (P60615 whole entry, looked up): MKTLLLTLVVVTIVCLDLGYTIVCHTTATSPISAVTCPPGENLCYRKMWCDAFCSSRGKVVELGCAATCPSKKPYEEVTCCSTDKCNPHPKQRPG
Dickkopf-related protein 1 (Homo sapiens), sequence (O94907 whole entry, looked up): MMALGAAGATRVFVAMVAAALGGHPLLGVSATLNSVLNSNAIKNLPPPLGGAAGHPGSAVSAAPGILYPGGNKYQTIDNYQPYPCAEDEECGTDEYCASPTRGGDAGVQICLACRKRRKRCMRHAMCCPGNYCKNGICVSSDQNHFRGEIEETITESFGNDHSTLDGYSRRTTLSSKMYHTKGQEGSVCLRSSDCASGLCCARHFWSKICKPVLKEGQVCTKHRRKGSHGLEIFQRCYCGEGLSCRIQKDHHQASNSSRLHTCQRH

For `O=C1[C@H]2[C@H]3[C@H](O)[C@H](O)CC(=NOCc4ccccc4)[C@H]3CC[C@H]2C(=O)N1C[C@@H]1CCCO1`, the composite z-score in [1] is 0.565; in assay [2], 0.114; in [3], -0.418; in assay [5], 0.863; in assay [6] it was 0.632; in [7] it was 0.582. Moreover, the composite z-score was 0.728 in assay [8]; 1.11 in assay [9]; -0.209 in assay [10]; 0.536 in [11]; 0.873 in assay [13]; 0.0951 in [14]. Also, the composite z-score is -0.223 in [15]; -0.0685 in [16]; -0.138 in assay [17]; 0.0715 in [18]; 0.278 in assay [19]; 0.0902 in assay [20]. For the same compound, the figures for the z-score in [4] and in assay [12] were 0.0221 (inactive) and 0.188, respectively.
With `Cc1ccc(F)cc1S(=O)(=O)N[C@@H]1CCN(Cc2ccc(CC(C)C)cc2)C1`, the composite z-score in assay [1] was -0.242; in assay [2] it was -0.389; in assay [3], -0.24; in assay [5], -0.253; in assay [6], -1.12; in assay [7], -0.397. The composite z-score in assay [8] is -0.301; in assay [9] it was -0.0911; in assay [10], 0.346; in assay [11], 0.135; in assay [13], -0.185; in assay [14], -0.793. Besides, the composite z-score in assay [15] is -0.328; in assay [16], -0.23; in [17], -0.138; in assay [18], -0.272; in assay [19], 0.464; in [20] it was 0.0331. Further, the z-score in assay [4] is 1.1 (inactive); in [12], -3.88.
Regarding `COc1ccc(O[C@H]2C=C[C@@H](c3ccccc3)O[C@@H]2COC(=O)CCC(C)=NOCC[C@@H]2C=C[C@H](OC(C)=O)[C@@H](COC(C)=O)O2)cc1`, the composite z-score is 0.868 in assay [1]; -0.0184 in assay [2]; -0.483 in [3]; -0.249 in assay [5]; -0.362 in assay [6]; 0.275 in assay [7]. Also, the composite z-score in assay [8] was 0.415; in assay [9], 0.371; in [10], 1.22; in assay [11], -0.119; in assay [13], 0.347; in assay [14], -1.02. Further, the composite z-score was -1.27 in assay [15]; 0.0495 in [16]; 0.199 in [17]; 0.0301 in assay [18]; 0.781 in [19]; -0.0704 in [20]. Further, the z-score was -0.484 (inactive) in [4] and -1.1 in assay [12].
Take `COC(=O)C1=CCC(c2cccc(Cl)c2)O1` (stereo not given): the composite z-score in assay [1] was 1.15; in [2] it was -0.138; in assay [3], 0.381; in assay [5], 0.044; in [6] it was -0.842; in assay [7] it was -0.412. The composite z-score in [8] was -0.578; in assay [9], -0.476; in assay [10], 1.09; in [11] it was 0.387; in assay [13], 0.106; in assay [14], 0.0588. Besides, the composite z-score was -0.23 in assay [15]; -0.0286 in [16]; -0.291 in assay [17]; 0.287 in [18]; 0.0692 in assay [19]; 0.648 in assay [20]. For the same compound, the z-score in assay [4] was -1.15 (inactive); in [12], -2.31.
For the compound `C=CCNC(=O)[C@H]1[C@@H]2C(=O)O[C@@H](c3ccccc3)[C@@H](c3ccccc3)N2[C@@H](c2ccc(O)cc2)[C@]12C(=O)N(C(=O)OCCOC)c1ccc(C#CC3=CCCCC3)cc12`, the composite z-score in [1] is 1.79; in assay [2], 0.298; in [3], 0.263; in [5], 0.966; in assay [6] it was 1.32; in assay [7], 0.205. For the same compound, the composite z-score in assay [8] came out at 0.969; in assay [9], 0.23; in assay [10] it was 1.34; in assay [11] it was 1.04; in [13], 0.879; in [14], 1.64. The composite z-score in assay [15] amounted to 0.566; in assay [16], 0.523; in [17], 1.92; in assay [18] it was 2.64; in [19], 2.09; in [20], 1.79. In addition, the z-score in assay [4] was -0.75 (inactive); in [12] it was -0.812.
For the compound `COc1ccc(-c2ccc3c(n2)CCCN3CC(O)CN2CCCc3nc(C)c(C)cc32)cc1` (stereo not given), the composite z-score in assay [1] was 0.879; in assay [2], 0.323; in assay [3], 0.386; in [5], 0.817; in assay [6], 0.871; in assay [7] it was 0.691. Moreover, the composite z-score in assay [8] came out at 0.995; in assay [9], 1.39; in assay [10] it was 1.6; in [11], 1.02; in [13] it was 0.728; in assay [14] it was 0.0025. The composite z-score in assay [15] is -0.636; in assay [16], 0.459; in assay [17] it was 0.699; in assay [18], 0.667; in [19] it was 0.833; in [20] it was 2.05. The z-score in assay [4] was -0.155 (inactive); in assay [12], -0.578.
